Results on 28 molecules are retold here after ChEMBL document CHEMBL1157539, “Thousands of chemical starting points for antimalarial lead identification” (Nature, 2010).

Holding throughout (assay type): functional
Experiment [1] deals with Plasmodium falciparum. In words: GSK_TCMDC: Inhibition of Plasmodium falciparum 3D7 in whole red blood cells, using parasite LDH activity as an index of growth. Test compounds present at 2uM.
Experiment [2] has as its system Plasmodium falciparum. In words: GSK_TCMDC: Inhibition of Plasmodium falciparum Dd2 in whole red blood cells, using parasite LDH activity as an index of growth. Test compounds present at 2uM.
For a further experiment, the system named is HepG2. As to the kind of experiment: GSK_TCMDC: Percent inhibition of human HepG2 cell line. Test compounds present at 10uM.

For orientation: Inhibition means the percentage by which the read-out fell short of the control. A high value points to a response far below the control.

As to `CCCc1ccc(NC(=O)c2ccc(CN3CCCN(CC4CCCCC4)CC3)cc2)cc1.O=C(O)C(F)(F)F`, the Inhibition with Plasmodium falciparum [1] was 95%; with Plasmodium falciparum [2], 41%; in the experiment with HepG2 it was 49%.
Take `CCCC(C)NC(=O)[C@H](Cc1ccccc1)NC(=O)c1ccc(O)c(-c2ccc(OC)cc2)c1` (some centres undefined): the results for the Inhibition with Plasmodium falciparum [1], with Plasmodium falciparum [2] and in the experiment with HepG2 were 85%, 1% and 12%, respectively.
Regarding `Nc1nc(N)c2c3c(cnc2n1)CCCC3`, the Inhibition is 95% in the experiment with Plasmodium falciparum [1], 0% with Plasmodium falciparum [2] and 61% in the experiment on HepG2.
For the molecule `CCN(CC)CCCN(Cc1ccc(-c2ccc(C(F)(F)F)cc2)cc1)C(=O)Cn1c(SCc2cccc(F)c2F)cc(=O)c2ccccc21.O=C(O)C(O)C(O)C(=O)O`, the Inhibition is on record as 87% in the experiment with Plasmodium falciparum [1], 82% in the experiment on Plasmodium falciparum [2] and 45% with HepG2.
The corresponding values for `CNCc1ccc(-c2cccc(CNCc3ccc(-c4ccccc4)cc3)c2)c(C(=O)OC)c1.O=C(O)C(F)(F)F` are 92%, 19% and 25%.
For `N#CCOc1c(C2CCN(CCCCNC(=O)c3ccc(-c4ccc(C(F)(F)F)cc4)cc3)CC2)ccc2c1CCCC2`, the Inhibition in the experiment with Plasmodium falciparum [1] is given as 97%; in the experiment on Plasmodium falciparum [2] it was 48%; with HepG2 it was 59%.
The corresponding values for `COc1ccccc1C1CCN(CCN2CCC(NC(=O)c3ccc(-c4ccc(C#N)cc4)cc3)CC2)CC1` are 99%, 42% and 31%.
Regarding `Cc1cc(N[C@@H](Cc2ccccc2)C(=O)NC2CCCC2)nc(Nc2ccccc2)n1.O=C(O)C(F)(F)F`, the Inhibition turned out to be 100% with Plasmodium falciparum [1], 82% in the experiment on Plasmodium falciparum [2] and 3% in the experiment on HepG2.
In the case of `N=C(N)NN=Cc1c[nH]c2ccc(-c3ccccc3)cc12.O=C(O)/C=C\C(=O)O`, the Inhibition worked out at 84% in the experiment on Plasmodium falciparum [1], 61% in the experiment with Plasmodium falciparum [2] and 15% with HepG2.
For the molecule `O=C(/C=C/c1cccc2c1OCO2)Nc1ccnc2ccncc12`, the results for the Inhibition in the experiment on Plasmodium falciparum [1], in the experiment on Plasmodium falciparum [2] and in the experiment on HepG2 were 90%, 35% and 17%, respectively.
For the molecule `O=C(c1cccc(-c2ccc(-c3nc4cc(F)ccc4[nH]3)s2)c1)N1CCCCC1CN1CCC(O)C1` (centres undefined), the figures for the Inhibition with Plasmodium falciparum [1], with Plasmodium falciparum [2] and with HepG2 were 100%, 85% and 23%, respectively.
Take `O=C(/C=C/c1ccc(Cl)c(Cl)c1)NCCCCCN1CCC(c2c[nH]c3ccc(O)cc23)CC1`: the values for the Inhibition in the experiment with Plasmodium falciparum [1], in the experiment on Plasmodium falciparum [2] and in the experiment on HepG2 were 100%, 0% and 20%, respectively.
For the molecule `O=CO.c1ccc(CCNc2ccnc(Nc3ccc4cn[nH]c4c3)n2)cc1`, the Inhibition was determined as 100% with Plasmodium falciparum [1], 100% in the experiment with Plasmodium falciparum [2] and 54% in the experiment on HepG2.
Regarding `COc1ccc(N(C)Cc2cnc3nc(N)nc(N)c3n2)cc1`, the Inhibition in the experiment on Plasmodium falciparum [1] turned out to be 98%; with Plasmodium falciparum [2], 0%; in the experiment with HepG2, 15%.
As for `CC(=O)N/N=C/[C@H](CCc1ccccc1)NC(=O)[C@H](CC(C)C)NC(=O)c1cccc(OCCN2CCOCC2)c1`, the Inhibition in the experiment on Plasmodium falciparum [1] is given as 94%; in the experiment with Plasmodium falciparum [2], 78%; in the experiment on HepG2, 13%.
Regarding `CC[C@H]1CN(Cc2ccccc2Br)CC[C@H]1CCCc1ccnc2ccc(O)cc12`, the Inhibition was 86% in the experiment on Plasmodium falciparum [1], 2% with Plasmodium falciparum [2] and 12% with HepG2.
Consider `O=C(CNCC1CCCCC1)Nc1cc(C(F)(F)F)ccc1Cl`, for which the Inhibition in the experiment with Plasmodium falciparum [1] worked out at 86%; in the experiment on Plasmodium falciparum [2] it was 67%; in the experiment on HepG2 it was 1%.
For `Cl.O=C(O)CNCC(O)c1ccccc1` (centres undefined), in that order: 96%, 0% and 7%.
`CN(C)C(S)=NN=Cc1cccc(O)c1O`: the figures for the Inhibition with Plasmodium falciparum [1], in the experiment with Plasmodium falciparum [2] and in the experiment with HepG2 were 91%, 55% and 11%, respectively.
Turning to `O=C(NC1c2ccccc2Oc2ccccc21)c1ccccc1O`, the Inhibition was found to be 95% in the experiment on Plasmodium falciparum [1], 0% in the experiment on Plasmodium falciparum [2] and 0% in the experiment with HepG2.
With `CN1CCN(CCCN(Cc2cccc(-c3cccc(CNCCc4ccccc4)c3)c2)C(=O)Nc2ccccc2)CC1.O=C(O)C(F)(F)F`, the Inhibition in the experiment on Plasmodium falciparum [1] amounted to 97%; in the experiment with Plasmodium falciparum [2] it was 82%; with HepG2, 92%.
On to `O=C(Nc1cc(Cl)ccc1Cl)N[C@H]1CCN(CCCCCNC(=O)C2CC2c2ccc(Cl)c(Cl)c2)C1` (some centres undefined), for which the Inhibition stood at 97% in the experiment with Plasmodium falciparum [1], 1% in the experiment with Plasmodium falciparum [2] and 49% with HepG2.
The corresponding values for `Cc1cc2ncn(-c3nccc(NCc4ccc(F)cc4)n3)c2cc1C.O=C(O)C(F)(F)F` are 98%, 83% and 10%.
Regarding `Cc1nc2ccc(Nc3nccc(-c4c(-c5cccc(NC(=O)c6c(F)cccc6F)c5)nn5ccccc45)n3)cc2nc1C`, the Inhibition with Plasmodium falciparum [1] was found to be 91%; with Plasmodium falciparum [2], 45%; in the experiment with HepG2 it was 55%.
As to `Cc1nnsc1C(=O)Nc1cccc(-c2ccc(-c3nc4cc(C(F)(F)F)ccc4[nH]3)cc2)c1`, the Inhibition in the experiment on Plasmodium falciparum [1] turned out to be 99%; in the experiment on Plasmodium falciparum [2] it was 97%; with HepG2, 62%.
In the case of `CCn1c(-c2nonc2N)nc2c(-c3ccccc3)ncc(OCCCNCCCN3CCOCC3)c21.O=C(O)C(F)(F)F`, the Inhibition in the experiment on Plasmodium falciparum [1] is recorded as 100%; in the experiment with Plasmodium falciparum [2], 91%; in the experiment on HepG2, 28%.
For `OC(CNc1cccc(Cl)c1)Cn1c2ccc(Cl)cc2c2cc(Cl)ccc21` (centres undefined), in that order: 95%, 33% and 8%.
`COc1ccc2ncc(F)c(CCN3CC[C@H](NCc4cc(C#N)c5c(c4)OCCO5)[C@H](O)C3)c2c1`: the Inhibition in the experiment on Plasmodium falciparum [1] turned out to be 96%; in the experiment on Plasmodium falciparum [2], 47%; in the experiment with HepG2, 51%.
